Assay results published in PubChem BioAssay AID2314 (National Center for Advancing Translational Sciences (NCATS), 2010).
About 37,000 (12%) of roughly 300,000 compounds were called active. No stated cut-off is given here; in the data, active means max response mostly above about 13% (no sharp cut-off); inactive means mostly below about 14%. The entries come from a sample that favours actives as a whole.

Experiment: Cycloheximide Counterscreen for Small Molecule Inhibitors of Shiga Toxin; further: read at 38.3 µM for the half of the compounds with a filed dose; 0% is about no effect
Conditions: cell reporter, cycloheximide protein synthesis inhibition counterscreen; active compounds read high
In the case of `COCCCNC(=O)CNC(=O)c1nn(-c2ccc(OC)cc2)c(=O)c2ccccc12`, the max response is reported as -1.37% (inactive).
With `Cc1cccc(C)c1NC(=O)CS(=O)CC(=O)N1CCN(c2ccccc2)CC1` (stereo not given) the max response was -5.35% (inactive).
In the case of `Cc1cccc(NC(=O)c2sc3nc4c(c(-c5ccco5)c3c2N)CCC4)c1`, the max response is reported as 20.8% (inactive).
For `O=C(c1ccco1)N1CCN(CCOc2ccccc2)CC1`, the max response was 9.67% (inactive).
With `C=CCn1c(C23CC4CC(CC(C4)C2)C3)n[nH]c1=S` the max response was -2.9% (inactive).
For `COc1ccc(OC)c(C(=O)c2ccc(C(=O)O)cc2)c1`, the max response was 5.22% (inactive).
With `O=C(CNC(=O)COc1ccccc1)NCCc1ccccn1` the max response was 5.88% (inactive).
For `Cc1cc(C=O)c(C)n1-c1ccc(NC2CCCCC2)c([N+](=O)[O-])c1`, the max response was 6.55% (inactive).
In the case of `Cc1cc(C)c2nc(-c3ccco3)cc(C(=O)O)c2c1`, the max response is reported as 0.856% (inactive).
In the case of `O=S(=O)(NCc1ccco1)c1cnc(Cl)c(Cl)c1`, the max response is reported as -2.82% (inactive).
In the case of `COc1ccc(-c2nnc3ccc(SCc4ccccc4)nn23)cc1`, the max response is reported as -1.33% (inactive).
In the case of `Cc1ccoc1C(=O)Nc1cccc(Oc2ccccc2)c1`, the max response is reported as 62.1% (active).
In the case of `COc1cc(Cl)c(C)cc1NC(=O)CN1CCCCCC1`, the max response is reported as 0.423% (inactive).
For `CC(=O)c1ccc(NC(=O)CCNS(=O)(=O)c2cc(Br)cnc2N)cc1`, the max response was -6.69% (inactive).
For `Nc1nc(SC23CC4CC(CC(C4)C2)C3)ns1`, the max response was -2.92% (inactive).
For `CCc1nc(SCC(=O)NNC(=O)c2ccc(C)cc2)c2ccccc2n1`, the max response was -3.44% (inactive).
With `Cc1ccc(C(=O)Nc2ccc(C)c(S(=O)(=O)N(C)C)c2)s1` the max response was 73.5% (active).
With `COc1ccc(C(CNC(=O)COc2ccccc2OC)N2CCCCC2)cc1` (stereo not given) the max response was -6.3% (inactive).
In the case of `Cc1nc(C)c(-c2csc(NCCc3ccccc3)n2)s1`, the max response is reported as 13.4% (active).
With `COc1ccc(OCc2cn3c(C)cc(C)nc3n2)cc1` the max response was 17.1% (inactive).
In the case of `O=C(NC1CCCCC1)c1cc(C2CC2)on1`, the max response is reported as 40.8% (active).
For `CC1(C)N=C(c2ccccn2)C(C)(C)N1O`, the max response was -7.15% (inactive).
For `S=C(NCc1ccco1)Nc1ccc2c(c1)OCCO2`, the max response was 69.9% (active).
In the case of `CN(C)c1ccc(NC(=S)N(CCc2ccccc2)C2CC(=O)N(c3c(Cl)cccc3Cl)C2=O)cc1` (stereo not given), the max response is reported as 9.01% (inactive).
For `CC(Sc1nnc(CNC(=O)c2ccccc2F)n1C)C(=O)Nc1nccs1` (stereo not given), the max response was -1.64% (inactive).
In the case of `CN1CCN(NC(=O)Nc2ccc(Br)cc2)CC1`, the max response is reported as 24.2% (active).
In the case of `Nc1ccc2nn(-c3ccc(Cl)cc3)nc2c1`, the max response is reported as 39.4% (active).
With `CCOC(=O)C1CCN(C(=O)Nc2ccc(Cl)cc2)CC1` the max response was 12.6% (inactive).
In the case of `CCCc1ccc(OCc2ccc(C(=O)N/N=C/c3cccc([N+](=O)[O-])c3)o2)c(OC)c1`, the max response is reported as -2.18% (inactive).
With `O=C(c1cc(COc2ccc(F)cc2F)on1)N1CCOCC1` the max response was 47% (active).
With `COc1ccc2c(c1)c(=O)c(C(=O)c1ccc(Cl)cc1)cn2CC(=O)Nc1ccc(F)cc1` the max response was -2.23% (inactive).
With `Cc1cc(Nc2ccc(N3CCOCC3)cc2)c2cccc(C)c2n1` the max response was -1.97% (inactive).
With `COc1ccc(CN2CCC(c3nc4ccc(Cl)cc4[nH]3)CC2)cc1` the max response was -5.26% (inactive).
In the case of `CCC(=O)Nc1ccc(Nc2nc(Cl)nc(Nc3ccc(NC(=O)CC)cc3)n2)cc1`, the max response is reported as -3.17% (inactive).
With `O=C(CSC1=NCCS1)Nc1nc(-c2ccccc2)cs1` the max response was 35.3% (active).
In the case of `O=C(COC(=O)c1ccc(Oc2ccccc2)cc1)Nc1nnc(-c2ccccc2)o1`, the max response is reported as 13.5% (inactive).
In the case of `CCNC(=O)CCc1nc(-c2ccc(C)cc2)no1`, the max response is reported as 18.6% (active).
In the case of `CN(C)c1ccnc2sc(C(=O)c3ccccc3)c(N)c12`, the max response is reported as 57.9% (active).
For `O=C(O)CCc1nc2cc(Cl)ccc2n(Cc2ccccc2)c1=O`, the max response was -1.53% (inactive).
In the case of `CCOc1nc(-c2ccc(OC)cc2)ccc1-c1noc(-c2cc(OC)c(OC)c(OC)c2)n1`, the max response is reported as 8.08% (inactive).
In the case of `COc1ccc(Oc2c(Cl)cnn(-c3ccccc3)c2=O)cc1`, the max response is reported as -1.92% (inactive).
In the case of `Cc1ccc(C2CC2C(=O)NN)cc1` (stereo not given), the max response is reported as 4.7% (inactive).
For `O=C1C=C(c2ccc(Cl)cc2)C(=O)N1Nc1ccccc1`, the max response was -6.32% (inactive).
In the case of `CSc1nc(O)c(Cc2ccccc2)c(=O)[nH]1`, the max response is reported as -3.85% (inactive).
With `COc1cccc(/C=C(/CC(=O)Nc2ccc(N3CCOCC3)cc2)c2nc3ccccc3s2)c1` the max response was 50.5% (active).
In the case of `Cc1cn(C2C=CC(CO)O2)c(=O)[nH]c1=O` (stereo not given), the max response is reported as -1.84% (inactive).
For `Brc1ccc(C2=NCCC(c3ccccc3)O2)cc1` (stereo not given), the max response was 6.52% (inactive).
With `CN(CCN1CCOCC1)Cc1nc(-c2ccc3c(c2)OCO3)no1` the max response was 8.52% (inactive).
With `CSCc1ccc(C(=O)Nc2cc(C)cc(C)c2)cc1` the max response was 41.7% (active).
For `Clc1cccc(Cl)c1Cn1nnc(-c2cccs2)n1`, the max response was 1.15% (inactive).
In the case of `Cc1ccc(S(=O)(=O)N2CCN=C2SCc2c(F)cccc2Cl)cc1`, the max response is reported as 0.957% (inactive).
In the case of `O=C(c1cccc(Br)c1)N1CCN(C2=NS(=O)(=O)c3ccccc32)CC1`, the max response is reported as -3.24% (inactive).
With `CN(C(=O)COc1nnc(-c2cccs2)c(-c2cccs2)n1)c1ccccc1` the max response was 0.449% (inactive).
For `COc1ccc(C2=NS(=O)(=O)N(C)C(C(=O)NC(C)c3ccccc3)=C2)cc1` (stereo not given), the max response was -2.97% (inactive).
With `N#CCSc1nc2ccc(N3CCOCC3)cc2c(=O)n1CCc1ccccc1` the max response was 10.2% (inactive).
For `COc1ccc(C(=O)Nc2cccc(S(C)(=O)=O)c2)cc1`, the max response was -2.97% (inactive).
In the case of `Cc1ccnc(NC(=O)Cn2ccc([N+](=O)[O-])n2)c1`, the max response is reported as -1.7% (inactive).
For `Cc1ccccc1C(=O)Nc1ccc(N2CCCCCC2)cc1`, the max response was 19% (active).
For `CC(C)(C)c1cc(P(=O)(c2ccccc2)c2ccccc2)ccc1O`, the max response was 0.647% (inactive).
With `Cc1cc(NS(=O)(=O)c2ccc(NC(=O)C(C)Oc3cccc(C)c3C)cc2)nc(C)n1` (stereo not given) the max response was -0.471% (inactive).
In the case of `O=C(c1cc(C(=O)N2CCN(c3ccc(F)cc3)CC2)cc([N+](=O)[O-])c1)N1CCN(c2ccc(F)cc2)CC1`, the max response is reported as 1.24% (inactive).
With `CCN(CC)C(=O)N1CCN(C(=O)c2ccc(C)cn2)CC1` the max response was 27.2% (active).
In the case of `CCc1cc(-c2nnc(SCC(=O)NC3CC3)n2C)cs1`, the max response is reported as 5.72% (inactive).
In the case of `O=C(Cc1c(O)c2ccccc2[nH]c1=O)NCc1ccccc1`, the max response is reported as -2.53% (inactive).
With `CS(=O)(=O)Nc1cccc(C2=NN(C(=O)c3cccc(F)c3)C(c3cccs3)C2)c1` (stereo not given) the max response was -2.01% (inactive).
With `S=C(c1ccccc1)N1CCCC1` the max response was -0.586% (inactive).
In the case of `COc1ccc(C23NCCN2C(=O)c2ccccc23)cc1` (stereo not given), the max response is reported as -7.41% (inactive).
In the case of `CCOC(=O)c1cccc(NC(=O)CN2C(=O)C3CC=CCC3C2=O)c1` (stereo not given), the max response is reported as -0.226% (inactive).
With `O=C(NCCNc1ccccc1[N+](=O)[O-])c1ccccc1F` the max response was 46.4% (active).
In the case of `COc1ccc(CCNC(=O)C(=O)NCc2ccccc2C)cc1OC`, the max response is reported as -2.75% (inactive).
With `C/C(=N/NC(=O)c1ccn(C)n1)c1ccncc1` the max response was 51.6% (active).
In the case of `CCCCN(CCCC)CCNC(=O)CN1C(=O)COc2ccc(S(=O)(=O)N3CCOCC3)cc21`, the max response is reported as -2.14% (inactive).
In the case of `COc1ccc(N(CC(=O)NCCSCc2cccc(Cl)c2)S(C)(=O)=O)cc1`, the max response is reported as 10.3% (inactive).
In the case of `CC(=O)N1CCN(C(=O)C2(NC(=O)Nc3ccc(C)cc3)CCCCC2)CC1`, the max response is reported as 6.9% (inactive).
In the case of `COc1ccc(CNC(=O)c2c[nH]c3c(OC)cc(OC)cc3c2=O)cc1`, the max response is reported as 2.74% (inactive).
For `O=C(N/N=C\c1cccc(Br)c1)c1ccccc1-n1cccc1`, the max response was 1.75% (inactive).
With `Cc1cc(OC(C)C(=O)Nc2ccc(S(=O)(=O)Nc3onc(C)c3C)cc2)cc(C)c1Cl` (stereo not given) the max response was -2.3% (inactive).
With `Oc1cccc(/C=N/Nc2ccc(Cl)nn2)c1O` the max response was 43.2% (active).
In the case of `COc1ccc(CNC(=O)C2CCN(C(=O)c3ccco3)CC2)cc1`, the max response is reported as -5.74% (inactive).
For `CCOC(=O)C1=C(C)NC(=O)N(C(C)=O)C1c1ccc(Cl)cc1` (stereo not given), the max response was -4.1% (inactive).
In the case of `CN(CC(=O)Nc1ccc(F)cc1)C(=O)c1ccc(-c2ccc(Cl)cc2)o1`, the max response is reported as 10.2% (inactive).
For `Cc1ccc(-c2csc(NC(=O)Cc3cccs3)n2)cc1C`, the max response was 12.4% (inactive).
With `Clc1ccc(C2[C@H]3CN(CC4CCCCC4)[C@H](c4ccccc4)C34CC2(c2cccnc2)C4)cn1` (stereo not given in full) the max response was -6.35% (inactive).
In the case of `O=C1c2cccc3cccc(c23)C(=O)N1c1cccc(O)c1`, the max response is reported as -2.33% (inactive).
In the case of `NS(=O)(=O)c1ccccc1NC(=O)c1c(O)c2ccccc2[nH]c1=O`, the max response is reported as 41.2% (active).
For `O=C1Nc2ccccc2C12Nc1ccccc1S2` (stereo not given), the max response was 33.2% (active).
In the case of `CC(=O)n1cc([C@@H]2C=C(C(=O)N3CCN(Cc4ccc5c(c4)OCO5)CC3)O[C@H](OCc3ccc(CO)cc3)C2)c2ccccc21`, the max response is reported as 0.854% (inactive).
In the case of `O=C(Nc1ccc(-c2cscn2)cc1)C1CCCN(Cc2ccc(CO)o2)C1` (stereo not given), the max response is reported as 10.2% (inactive).
In the case of `CSc1ncccc1C(=O)N1CCCC(CCC(=O)NCc2ccccc2F)C1` (stereo not given), the max response is reported as -1.29% (inactive).
In the case of `CC(NC(=O)CCCC1CCCCC1)c1ccc(S(N)(=O)=O)cc1` (stereo not given), the max response is reported as -1.75% (inactive).
In the case of `O=C(CSc1ccccc1)Nc1ccc(NC(=O)c2ccco2)cc1`, the max response is reported as 16.6% (inactive).
With `COc1ccc(C/C(C)=N/NC(=O)c2ccncc2)cc1` the max response was 3.76% (inactive).
With `O=C(CNC(=O)C1COc2ccccc2O1)N/N=C/c1cc(Br)c(O)c(Br)c1` (stereo not given) the max response was -2.17% (inactive).
In the case of `Oc1ccc(Cl)cc1C1C=C(c2ccc3c(c2)OCO3)NC(c2c(F)cccc2Cl)N1` (stereo not given), the max response is reported as 59.8% (active).
With `CCN(C(=O)COC(=O)/C=C/c1nc2ccccc2s1)C1CCS(=O)(=O)C1` (stereo not given) the max response was -3.69% (inactive).
